High-throughput results: PubChem, National Center for Advancing Translational Sciences (NCATS)
GAA inh: qHTS Assay for Inhibitors of Human alpha-Glucosidase as a Potential Chaperone Treatment of Pompe Disease; Lysosomal alpha-glucosidase (Homo sapiens), P10253; purified human GAA, 4-MU-alpha-glucoside fluorescence; Potency, µM (series often up to 76.9 µM), without a hit: top-dose activity change, negative = inhibition, hits mostly inhibitors; hit rate 0.005% among 200,000; AID 1466, 2008;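 also: potency is read from the fitted curve at half-maximal effect; plate controls were uninhibited enzyme wells for no effect and no-enzyme background for full effect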
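Fluorogenic assay: 4 nM human alpha-glucosidase with 400 uM 4-methylumbelliferyl-alpha-D-pyranoside in 50 mM citrate/phosphate, 0.005% Tween-20, pH 5.0, 20 min at room temperature. Compounds tested up to 77 uM; AC50 from Hill fits.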
GLA inh pH 4.5: qHTS Assay for Inhibitors of Human alpha-Galactosidase at pH 4.5 | Alpha-galactosidase A (Homo sapiens), P06280 | purified enzyme, 4-MU-alpha-Gal fluorescence, pH 4.5 | activity change, negative = inhibition, % at 105 µM | 230,000 tested, under 10 active;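 also: 0% = full activity with enzyme and -100% = basal without enzyme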
aGal spleen mod: qHTS Assay for Inhibitors and Activators of Human alpha-Galactosidase From Spleen Homogenate. Potency, µM (highest dose often 80 µM), inactives show at the top dose activity change, negative = inhibition, usual class: inhibitors. AID 2107, 2009. human spleen homogenate, 4MU-alpha-Gal fluorescence, 40 min. hit rate 0.008% among 240,000. Alpha-galactosidase A (Homo sapiens), P06280;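 also: potency is read from the fitted curve at half-maximal effect; 0% = enzyme with vehicle and -100% = no enzyme basal signal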
Target sequence (P06280 32-429 limits assumed): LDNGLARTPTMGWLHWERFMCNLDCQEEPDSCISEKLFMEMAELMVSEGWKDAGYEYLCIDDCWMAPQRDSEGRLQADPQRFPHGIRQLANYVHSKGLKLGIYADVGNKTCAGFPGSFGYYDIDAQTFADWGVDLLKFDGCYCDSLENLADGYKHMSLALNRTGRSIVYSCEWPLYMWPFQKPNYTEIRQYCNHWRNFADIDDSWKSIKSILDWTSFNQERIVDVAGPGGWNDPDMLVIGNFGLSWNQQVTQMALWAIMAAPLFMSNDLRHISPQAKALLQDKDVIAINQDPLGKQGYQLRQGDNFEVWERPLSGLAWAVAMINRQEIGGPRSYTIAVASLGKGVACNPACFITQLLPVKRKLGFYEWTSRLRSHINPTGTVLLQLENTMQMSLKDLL
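Inhibition or activation of alpha-galactosidase in human spleen homogenate is scored by 4-MU fluorescence after 40 min at 37C, pH 5.0, with 1 mM substrate. AC50s come from concentration-response fitted to the Hill equation.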
N370S GC mod: qHTS Assay for Inhibitors and Activators of N370S glucocerebrosidase as a Potential Chaperone Treatment of Gaucher Disease; Lysosomal acid glucosylceramidase (Homo sapiens), P04062; N370S GC spleen homogenate, 4MU-glucoside fluorescence; Potency, µM (top dose mostly 59.4 µM), for inactives: at the top dose activity change, negative = inhibition, hits mostly inhibitors; hit rate 0.092% among 330,000; AID 2101, 2009;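 also: potency is read from the fitted curve at half-maximal effect; 0% = full enzyme activity and -100% = no enzyme basal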
GAA glycogen: qHTS Assay for Inhibitors and Activators of Human alpha-Glucosidase Cleavage of Glycogen | recombinant GAA, glycogen substrate, Amplex Red glucose oxidase fluorescence | AID 2100, 2009 | Lysosomal alpha-glucosidase (Homo sapiens), P10253 | hit rate 0.38% among 300,000 | Potency, µM (titrated, usually from 76.4 µM), without a hit: at the top dose activity change, negative = inhibition, most hits filed as inhibitors;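 also: potency is read from the fitted curve at half-maximal effect; 0% = full enzyme reaction and -100% = no-enzyme basal signal; the screen sought inhibitors and activators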
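Recombinant human enzyme (4 nM); glycogen substrate; 37 C, 40 min, pH 5.0. Readout: coupled glucose oxidase/Amplex Red fluorescence.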
GAA spleen mod: qHTS Assay for Inhibitors and Activators of Human alpha-Glucosidase From Spleen Homogenate | Lysosomal alpha-glucosidase (Homo sapiens), P10253 | human spleen homogenate, 4-MU-alpha-glucoside fluorescence | Potency, µM (top dose mostly 79.9 µM), without a hit: at the highest dose activity change, negative = inhibition, most hits filed as inhibitors | hit rate 0.006% among 240,000;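 also: potency is read from the fitted curve at half-maximal effect; 0% = enzyme with vehicle and -100% = no enzyme basal signal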
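AC50 values come from Hill-equation fits of concentration-response data, normalized to no-enzyme and full-activity controls. Enzyme source: 1 ug human spleen homogenate; 1 mM fluorogenic 4-MU glucoside, pH 5.0 citrate buffer, 37 C, 40 min.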
Active calls of the source: *; ? = inconclusive; · = no result given; [ ] = remark or other dose. Only some compounds are listed: those with a hit (about 0.43% of all), similar ones and a draw of the others. Calls follow the shape of the dose curve; as a rule, active = well fitted curve in the direction sought with a large enough effect; inconclusive = small, poorly fitted or top-dose-only effect, or another doubt; inactive = no such curve, though single readings can be large; an effect the other way counts as inactive or inconclusive.

SMILES | GAA inh | GLA inh pH 4.5 | aGal spleen mod | N370S GC mod | GAA glycogen | GAA spleen mod
Cc1cc(O)ccc1N=Cc1c(C(F)(F)F)[nH][nH]c1=O | -11% | 3 | -2% | -5% | 22µM* | 3%
O=Cc1ccc(OC2C=CC(c3ccccc3)OC2CO)cc1 (centres undefined) | · | · | -18%[17.5 µM] | 0%[12.8 µM] | · | -1%[17.4 µM]
CCOC(=O)CC(=O)CSc1nc2ccc(C)cc2cc1C#N | ? | -7 | 5% | 22µM* | -4% | -2%
CC(NC(=S)NCCc1ccccc1)C(c1cccs1)N1CCN(C)CC1 (centres undefined) | 1% | -1 | -1% | 11µM* | -4% | 0%
COc1cc(C2c3[nH]c4ccccc4c3CC3C(=O)N4C(Cc5c([nH]c6ccccc56)C4c4cc(OC)c(OC)c(OC)c4)C(=O)N32)cc(OC)c1OC (centres undefined) | · | · | -15%[17.5 µM] | 2%[12.8 µM] | · | 0%[17.4 µM]
Cc1ccc(-c2cc(C(=O)N3CCN(S(=O)(=O)c4ccc(Br)s4)CC3)[nH]n2)c(C)c1 | · | · | · | · | 8.9µM* | ·
COC(=O)c1cn(CCOc2ccccc2)c2ccccc12 | -6% | -4 | -9% | 26% | -7% | 3%
CC(=O)C1=C(c2ccccc2)NC(=S)NC1c1ccc(O)c(O)c1 (centres undefined) | 4% | -5 | -1% | -8% | 3.2µM* | -1%
CCN(CC)c1ccc(-c2nc3cnccn3c2NC2CCCC2)cc1 | 3% | -25 | 12% | 10% | 9.9µM* | -7%
O=C(O)c1ccc(O)cc1 | · | · | -6% | -1% | · | 0%
CCN1CCN(C(CC(C)C)c2nnnn2CS(=O)(=O)c2ccc(C)cc2)CC1 (centres undefined) | 6% | -4 | -10% | 22µM* | 9% | -2%
Cc1nnc(N/N=C/c2c(O)n(-c3cccc(C(F)(F)F)c3)c(=O)c3ccccc23)[nH]c1=O | -2% | -4 | -7% | -11% | 25µM* | -3%
COc1cccc(CNCCSc2nnnn2C)c1OCc1ccccc1 | · | · | · | · | 2%[76.3 µM] | ·
C/C(CC(=O)Nc1ccc(Cl)c(Cl)c1)=N\NC(N)=S | -12% | 1 | 4% | 4% | 7.9µM* | -10%
Nc1ccccc1Nc1cc(-c2ccccc2)[nH]n1 | 1% | -5 | 9% | -1% | 7.9µM* | 9%
Cn1c(=O)cc(SCC(=O)Nc2cccc(C#N)c2)c2ccc(Cl)cc21 | · | · | · | · | 6%[76.3 µM] | ·
Oc1ccc(/C=N/Nc2nccnc2Cl)c(O)c1 | -4% | 2 | -2% | ? | 11µM* | -2%
C=C(C(C)=O)C(O)c1ccco1 (centres undefined) | · | 0 | -16% | 12% | · | 5%
CCOC(=O)C(C(C)=O)c1c(Br)c(O)c(O)c2c(C(=O)c3ccc(C)cc3)coc12 (centres undefined) | -10% | 3 | -3% | 1% | 32µM* | -13%
O=C(NC1=NCCS1)C1Cc2ccccc2CN1C(=O)c1ccccc1 (centres undefined) | -10% | -4 | 11% | 5% | 4µM* | -1%
CNc1ncnc2c1ncn2[C@@H]1O[C@H](CO)[C@H](O)[C@H]1O | · | -7 | -3% | 2% | · | 8%
Cc1ccc(S(=O)(=O)N(C)CCCC(=O)Nc2ccc(F)cc2)cc1 | -5% | -9 | 9% | 8% | 1% | 3%
CCOC(=O)c1c(C)n(C)c2ccc(O)c(CN(C)C)c12 | -8% | -5 | 7% | -4% | 25µM* | -13%
COc1ccc(C(=O)COC(=O)C2CC3CCCC(C2)C3=O)cc1Br (centres undefined) | · | · | · | 0% | · | ·
CNc1nc(NCc2ccccc2)c2ccccc2n1 | · | · | · | 29% | -10%[76.3 µM] | ·
SMILES | GAA inh | GLA inh pH 4.5 | aGal spleen mod | N370S GC mod | GAA glycogen | GAA spleen mod
COC(=O)c1[nH]c2ccc(F)cc2c1NS(=O)(=O)c1ccc(F)c(C)c1 | -1% | 1 | -3% | 14% | -9% | -1%
c1cc(CNc2ccc(N3CCOCC3)cc2)ccn1 | -3% | 3 | -4% | 12% | 16% | 0%
CC(=O)c1ccc(N2CCN(S(=O)(=O)c3ccc4c(c3)CC(C)N4C(=O)C3CCC3)CC2)cc1 (centres undefined) | · | · | · | · | 12%[76.3 µM] | ·
CC(=O)c1ccc(C(=O)N(CCCN(C)C)c2nc3c(C)c(C)ccc3s2)cc1 | · | · | · | · | 6%[76.3 µM] | ·
CN(C)S(=O)(=O)c1cc(NC(=O)CN2CCN(c3ccccc3)CC2)ccc1Cl | ? | 5 | 0% | -4% | -8% | -25%
CO[C@H]1C=CO[C@@]2(C)Oc3c(C)c(O)c4c(O)c(c5c(nc6cc(C)ccn65)c4c3C2=O)NC(=O)C(C)=CC=C[C@H](C)[C@H](O)[C@@H](C)[C@@H](O)[C@@H](C)[C@H](OC(C)=O)[C@@H]1C | 4%[15.4 µM] | -15 | 4% | -14% | 20µM* | -2%
CCN1CCN(c2nc(-c3cccs3)nc3ccccc23)CC1 | 0% | 5 | 2% | 9% | 9% | -3%
O=C1CC(Nc2ccc(N3CCOCC3)cc2)C(=O)N1Cc1ccccc1 (centres undefined) | -5% | -10 | 5% | -8% | 13µM* | 0%
O=C(NNC(=S)NC1CCCCC1)c1ccc(Cl)s1 | ? | 0 | 3% | 1% | 50µM* | -14%
O=C(/C=C/c1ccc(Cl)cc1)Nc1nc(-c2cccs2)ns1 | · | · | · | · | 10%[76.3 µM] | ·
COc1ccc(CCNC(=O)Cc2c(C)c3c(cc(C)c4c(C)c(C)oc43)oc2=O)cc1 | · | · | · | · | -8%[76.3 µM] | ·
CC[C@H](C)[C@H](NC(=O)[C@H](Cc1ccc(O)cc1)NC(=O)[C@@H](NC(=O)[C@H](CCCN=C(N)N)NC(=O)[C@@H](N)CC(=O)O)C(C)C)C(=O)N[C@@H](Cc1cnc[nH]1)C(=O)N1CCC[C@H]1C(=O)N[C@@H](Cc1ccccc1)C(=O)N[C@@H](Cc1cnc[nH]1)C(=O)N[C@@H](CC(C)C)C(=O)O | · | · | -20% | -7% | · | -1%
